From PubChem BioAssay (NCATS)
A number with no mark means an inactive call. For part of these data: Results with a measured potency or affinity are listed apart. Active and inactive are the calls of the source. The rule behind the calls is not given here.

Tests used:
[1] = Ebola virus entry assay, green fluorescence channel
[2] = Ebola virus entry assay, blue channel fluorescence
[3] = Ebola virus entry assay, ratio channel
[4] = Ebola virus entry assay, reporter ratio channel; Channel type: primary
Throughout, for efficacy: 0% is about no effect.

Structure (SMILES)	efficacy [1] [%]	AC50 [2]	AC50 [3]	AC50 [4]	outcome [3]	outcome [2]	outcome [4]
CCN(CCCc1ccccc1)CCCc1ccccc1	48.4	5.62 µM (active)	4.47 µM (active)	4.47 µM (active)			
CCC(=O)O[C@]1(C(=O)CCl)[C@@H](C)C[C@H]2[C@@H]3CCC4=CC(=O)C=C[C@]4(C)[C@@]3(F)[C@@H](O)C[C@@]21C	88.5	31.6 µM (active)	31.6 µM (active)	31.6 µM (active)			
Cc1cc(C2CCCCC2)n(O)c(=O)c1	53.2	39.8 µM (active)		39.8 µM (active)	inactive		
CCCN(CCC)C(=O)C(CCC(=O)OCCCN1CCN(CCOC(=O)Cc2c(C)n(C(=O)c3ccc(Cl)cc3)c3ccc(OC)cc23)CC1)NC(=O)c1ccccc1 (centres undefined)	156	6.31 µM (active)	5.62 µM (active)	5.62 µM (active)			
CCCCNc1c(C(=O)OCC)c(C)nc2c1cnn2CC	-35	25.1 µM (active)	22.4 µM (active)	22.4 µM (active)			
CC(=O)c1ccc2c(c1)N(CCCN1CCC(CCO)CC1)c1ccccc1S2	62.5	3.16 µM (active)	2.82 µM (active)	2.82 µM (active)			
CC1CCCCN1CCCOC(=O)c1ccc(OC2CCCCC2)cc1 (centres undefined)	86.1	8.91 µM (active)	7.94 µM (active)	7.94 µM (active)			
CCN(CC)CCCN(c1ccccc1)C1Cc2ccccc2C1	47.4	3.55 µM (active)	3.55 µM (active)	3.55 µM (active)			
C[C@@]12C(=O)OC(=O)[C@]1(C)C1CCC2O1	65.6	5.62 µM (active)	7.94 µM (active)	7.94 µM (active)			
Cc1c(C(=O)NN2CCCCC2)nn(-c2ccc(Cl)cc2Cl)c1-c1ccc(Cl)cc1	55.3	14.1 µM (active)	11.2 µM (active)	11.2 µM (active)			
O=C1NC2CCCCN2C12CCN(CCCN1c3ccccc3CCc3ccc(Cl)cc31)CC2 (centres undefined)	-203	4.47 µM (active)	3.16 µM (active)	3.16 µM (active)			
OC(C#CCN1CCCC1)(c1ccccc1)c1ccccc1	80.1	39.8 µM (active)		35.5 µM (active)	inactive		
CNCCC(Oc1ccccc1OC)c1ccccc1 (centres undefined)	84.9	22.4 µM (active)	17.8 µM (active)	17.8 µM (active)			
CC(C)(C)c1ccc(C(O)CCCN2CCC(C(O)(c3ccccc3)c3ccccc3)CC2)cc1 (centres undefined)	59	1.41 µM (active)	0.891 µM (active)	0.891 µM (active)			
CCCCN(CCCC)CC(O)c1cc(Cl)cc2c1-c1ccc(Cl)cc1/C2=C/c1ccc(Cl)cc1 (centres undefined)	120	39.8 µM (active)	39.8 µM (active)	39.8 µM (active)			
CCCCOc1ccc(OCCCN2CCOCC2)cc1	94.1	25.1 µM (active)	22.4 µM (active)	22.4 µM (active)			
COC(=O)C1=C(C)NC(C)=C(C(=O)OCCN2CCN(C(c3ccccc3)c3ccccc3)CC2)C1c1cccc([N+](=O)[O-])c1 (centres undefined)	60.1	15.8 µM (active)	10 µM (active)	10 µM (active)			
CC(Oc1c(Cl)cccc1Cl)C1=NCCN1 (centres undefined)	76.8	39.8 µM (active)		39.8 µM (active)	inactive		
CC(=O)SC[C@@H](Cc1ccccc1)C(=O)NCC(=O)OCc1ccccc1	58	28.2 µM (active)	28.2 µM (active)	28.2 µM (active)			
CCc1cccc(N(C)C(N)=Nc2cccc3ccccc23)c1	108	20 µM (active)	14.1 µM (active)	14.1 µM (active)			
CO[C@@H]1[C@@H](O[C@@H]2O[C@H](C)[C@@H](O[C@H]3C[C@@](C)(O)[C@@H](O)[C@H](C)O3)[C@H](N(C)C)[C@H]2O)[C@@H](CC=O)C[C@@H](C)[C@@H](O[C@@H]2CC[C@H](N(C)C)[C@@H](C)O2)/C=C/C=C/C[C@@H](C)OC(=O)C[C@H]1OC(C)=O	64.5	3.16 µM (active)	3.55 µM (active)	3.55 µM (active)			
NC1(c2ccc(-c3nc4ccn5c(=O)[nH]nc5c4cc3-c3ccccc3)cc2)CCC1	104	2.82 µM (active)	2.51 µM (active)	2.51 µM (active)			
C[C@@H](C1=C(CCN(C)C)Cc2ccccc21)c1ccccn1	89	12.6 µM (active)	10 µM (active)	10 µM (active)			
CCCCCCCCCCCCCCNCCO	123	15.8 µM (active)	12.6 µM (active)	12.6 µM (active)			
COC(=O)Nc1nc2ccc(S(=O)c3ccccc3)cc2[nH]1 (centres undefined)	35.9	3.16 µM (active)	1.78 µM (active)	1.78 µM (active)			
CCN(CC)CCNc1ccc(CO)c2sc3ccccc3c(=O)c12	47.9	17.8 µM (active)	14.1 µM (active)	14.1 µM (active)			

Structure (SMILES)	efficacy [1] [%]	AC50 [2]	AC50 [3]	AC50 [4]	outcome [3]	outcome [2]	outcome [4]
CCCCCCCCCCCCCCCC[N+](C)(C)CCN(Cc1ccc(OC)cc1)c1ncccn1	-93.3	39.8 µM (active)		39.8 µM (active)	inactive		
CN1CCN(C2=Nc3cc(F)ccc3Cc3ccccc32)CC1	49.4	22.4 µM (active)	31.6 µM (active)	31.6 µM (active)			
CCCCC1C(=O)N(c2ccccc2)N(c2ccc(O)cc2)C1=O (centres undefined)	73.1	28.2 µM (active)		39.8 µM (active)	inactive		
CC[n+]1c(-c2ccccc2)c2cc(N)ccc2c2ccc(N)cc21	67.8	28.2 µM (active)	14.1 µM (active)	14.1 µM (active)			
NCCNc1cccc2ccccc12	85.8	39.8 µM (active)	25.1 µM (active)	25.1 µM (active)			
CCCOC(C(=O)OC1CCN(C)CC1)(c1ccccc1)c1ccccc1	30.9	7.94 µM (active)	7.08 µM (active)	7.08 µM (active)			
CCCC(C(=O)OCCN(CC)CC)(c1ccccc1)c1ccccc1	-182	3.16 µM (active)	2.24 µM (active)	2.24 µM (active)			
O[C@@H](COc1cccc2ncccc12)CN1CCN(C2c3ccccc3[C@@H]3[C@H](c4ccccc42)C3(F)F)CC1 (some centres undefined)	34.8	10 µM (active)	10 µM (active)	10 µM (active)			
Cc1oc(-c2ccccc2)nc1CCC(=O)c1ccc(CC2SC(=O)NC2=O)cc1 (centres undefined)	43.2				inactive	inactive	inactive
O=C(CN1CCN(Cc2ccc3c(c2)OCO3)CC1)N1c2ccccc2Sc2ccccc21	86.4	39.8 µM (active)	25.1 µM (active)	25.1 µM (active)			
CCCCCCCCCCCCCCCCCCNC(=O)OC1CCN(C(=O)OC[C@H](COC(=O)N(Cc2cccc[n+]2CC)C(=O)c2ccccc2OC)OC)CC1	-117	39.8 µM (active)			inactive		inactive
CCN(CC)CCOCCOC(=O)C1(c2ccccc2)CCCC1	62.4	10 µM (active)	10 µM (active)	10 µM (active)			
C=CCc1ccccc1OCC(O)CNC(C)C (centres undefined)	42.4	28.2 µM (active)	25.1 µM (active)	25.1 µM (active)			
O=C(Nc1ccc(Cl)cc1)Nc1ccc(Cl)c(C(F)(F)F)c1	-174	28.2 µM (active)	8.91 µM (active)	8.91 µM (active)			
C[C@H]1[C@H]2CC[C@H]3[C@@H]4CC=C5C[C@@H](N(C)C)CC[C@]5(C)[C@H]4CC[C@]23CN1C	108	10 µM (active)	10 µM (active)	10 µM (active)			
CC(C)C[C@@H]1[C@H](c2ccccc2)OC(=O)N1CCCN1CCCCCC1	64.2	12.6 µM (active)	8.91 µM (active)	8.91 µM (active)			
Cc1ccc(C(=O)Oc2ccc(C(O)CNC(C)(C)C)cc2OC(=O)c2ccc(C)cc2)cc1 (centres undefined)	67.4	3.98 µM (active)	3.55 µM (active)	3.55 µM (active)			
Cc1cccc(N(C)C(=S)Oc2ccc3c(c2)C2CCC3C2)c1 (centres undefined)	40.9	39.8 µM (active)		39.8 µM (active)	inactive		
CCN(CC)CCOC(=O)C1(c2ccccc2)CCCC1	69.1	28.2 µM (active)	20 µM (active)	20 µM (active)			
Cc1cc(O)c(C(C)C)cc1Cl	-25.5	35.5 µM (active)			inactive		inactive
CN1CCC(OC(c2ccccc2)c2ccccc2)CC1	74.4	14.1 µM (active)	10 µM (active)	10 µM (active)			
CN1CCCC(n2nc(Cc3ccc(Cl)cc3)c3ccccc3c2=O)CC1 (centres undefined)	78.3	3.16 µM (active)	3.16 µM (active)	3.16 µM (active)			
C[C@]12CCC(=O)C=C1C=C[C@@H]1[C@@H]2CC[C@@]2(C)[C@H]1CC[C@@]21CCC(=O)O1	123	39.8 µM (active)		39.8 µM (active)	inactive		
CN1CCC(=C2c3ccccc3Sc3ccccc32)CC1	61.5	8.91 µM (active)	5.01 µM (active)	5.01 µM (active)			
COc1cc2c(cc1OC)-c1cc(=Nc3c(C)cc(C)cc3C)n(C)c(=O)n1CC2	20.5	15.8 µM (active)	15.8 µM (active)	15.8 µM (active)			
